Hits are enriched below; roughly 0.35% of the tested compounds scored in any of these assays.
Epigenetic reg – Quantitative High-Throughput Screen for Regulators of Epigenetic Control. murine LDR cells, GFP reporter derepression, 30 h. Potency, µM (doses to about 53.9 µM), without a hit: at the highest dose GFP activation, actives largely listed as activators. hit rate 0.2% among 280,000. AID 1865, 2009; also: % of control where 0% means no effect; nearly all actives have a fitted effect of over 60% in size
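Murine LDR cells carrying a silenced, genomically integrated CMV-driven GFP reporter were exposed to compound for 30 hours at 37 C. After PBS washes, GFP-positive cells (20–120 um objects) were counted by laser-scanning microplate cytometry.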
Vif-A3F inh – qHTS for Inhibitors of Vif-A3F Interactions: qHTS | HeLa A3F-eYFP + Vif (tagged APOBEC3F with the HIV-1 protein that degrades it), YFP fluorescence increase | Potency, µM (top dose mostly 46.1 µM), for the others: top-dose activity, negative = active | hit rate 0.2% among 390,000; also: % of control where 0% means no effect; nearly all actives have a fitted effect of over 65% in size
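Fluorescence increase (Ex 488/Em 500-530) after overnight compound treatment at 37 deg C flags inhibition of Vif-driven A3F-eYFP loss in stable HeLa A3F-eYFP/Vif cells seeded overnight beforehand.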
GRP78 ERSR act – qHTS for Inducers of the Endoplasmic Reticulum Stress Response (ERSR) in Human Glioma: qHTS. hit rate 0.02% among 420,000. Potency, µM, without a hit: top-dose activation, most hits filed as activators. U87-MG GRP78 promoter luciferase reporter, 16 h. AID 602332, 2012; also: series mostly up to about 76 µM; % of control where 0% means no effect; nearly all actives have a fitted effect of over 35% in size
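ERSR induction read as luciferase luminescence (Bright-Glo, 10 min at room temperature) in stably transfected human U87-MG glioma cells exposed to compounds for 16 h, using GRP78 as sensor.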
Vif-A3G inh – qHTS for Inhibitors of Vif-A3G Interactions: qHTS | DNA dC->dU-editing enzyme APOBEC-3G (Homo sapiens), Q9HC16 | HeLa A3G-eYFP + Vif (tagged APOBEC3G with the HIV-1 protein that degrades it), YFP fluorescence, overnight | Potency, µM (doses to about 46.1 µM), for inactives: top-dose activity, negative = active, usual class: inhibitors | hit rate 0.076% among 410,000; also: % is scaled to controls: 0 for no effect and ±100 for the full control effect; nearly all actives have a fitted effect of over 60% in size
Target sequence (Q9HC16 whole entry, looked up): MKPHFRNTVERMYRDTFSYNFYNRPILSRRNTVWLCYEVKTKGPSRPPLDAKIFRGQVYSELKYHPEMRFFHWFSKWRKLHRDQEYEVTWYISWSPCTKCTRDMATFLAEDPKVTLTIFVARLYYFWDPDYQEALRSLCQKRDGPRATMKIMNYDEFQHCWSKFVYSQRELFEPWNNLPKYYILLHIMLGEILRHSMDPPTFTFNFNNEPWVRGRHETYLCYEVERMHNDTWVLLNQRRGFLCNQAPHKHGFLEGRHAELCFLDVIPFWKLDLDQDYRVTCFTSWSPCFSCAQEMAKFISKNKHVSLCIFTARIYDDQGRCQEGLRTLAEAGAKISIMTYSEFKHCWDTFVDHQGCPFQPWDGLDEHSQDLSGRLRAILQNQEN
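HeLa cells stably expressing Vif and C-terminally eYFP-tagged A3G, seeded overnight at 37 deg C, then exposed to compound by pintool overnight at 37 deg C. Rise in yellow fluorescence (Ex 488/Em 500-530, Acumen) marks blocked Vif-driven A3G degradation.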
* hit, by the source's call; i = inactive; u = inconclusive; x = no result shown; [ ] = remark or other dose. Calls follow the shape of the dose curve; as a rule, active = well fitted curve in the direction sought with a large enough effect; inconclusive = small, poorly fitted or top-dose-only effect, or another doubt; inactive = no such curve, though single readings can be large; an effect the other way counts as inactive or inconclusive. Potency is read from the fitted curve at half-maximal effect.

SMILES	Epigenetic reg	Vif-A3F inh	GRP78 ERSR act	Vif-A3G inh
Cc1ccc(NC(=S)N/N=C2\CCCCC2C)cc1 (centres undefined)	1%	22µM*	0%	u
Cc1cccc(NC(=O)CSc2nc(-c3cccs3)cc(C(F)(F)F)c2C#N)c1	14µM*	3%	-1%	-2%
Cc1ccc(NC(=O)CCn2c(=O)c3cccn3c3ccccc32)cc1C	1%	5%	0%	-4%
NS(=O)(=O)c1ccc(N/N=C/c2ccccc2C(=O)O)c([N+](=O)[O-])c1	-2%	-21%	-5%	-1%
CC1CCCCC1NC(=O)/C(C#N)=C/c1ccccc1F (centres undefined)	u	-27%	-14%	u
CCOc1ccc(CNC(=O)c2ccccc2NC(=O)c2nsc3ccccc23)cc1	9%	7.9µM*	5%	-11%
COc1cccc(C2CC(c3ccccc3)=NN2S(=O)(=O)c2ccc(C)cc2)c1OC (centres undefined)	u	25µM*	5%	u
Cc1ccc2c(C)nc(Nc3nc(CSc4nc5ccccc5[nH]4)cc(=O)[nH]3)nc2c1	35µM*	1%	0%	-1%
Cc1ccc(Nc2c([N+](=O)[O-])ccc3nonc23)c(C)c1	x	5%	-2%	1%
CN(Cc1ccccc1)C(=O)c1ccc(NC(=O)Cc2cccc(NC(=O)C3CCCN(C(=O)C4CCC4)C3)c2)cc1 (centres undefined)	x	2%	-5%	-4%
COc1ccccc1Cc1c(-c2ccc(F)cc2)nc2c(C)cc(Br)cn12	x	x	35µM*	u
COC(=O)C(O)(NC(=O)c1ccncc1)C(F)(F)F (centres undefined)	-2%	-1%	-2%	0%
CCC(=O)N1CCc2cc(Br)cc(S(=O)(=O)CCC(=O)N(CC)Cc3ccccc3)c21	-1%	-4%	-4%	-2%
Cc1cc(C)c2nc3sc(C(=O)N4CCOCC4)c(N)c3cc2c1	u	u	-11%	u
Cc1cc(=O)c2c(O)c3c(O)cc(=O)c4c3c3c(cc(O)c1c23)C(C)(C)C=4O	16µM*	x	-6%	x
COCCN(CCOC)Cc1c(O)ccc2c1O/C(=C\c1ccc(C)o1)C2=O	x	25µM*	-2%	-1%
CCSC1=NSC2=NC(=O)/C(=C\c3coc4ccccc4c3=O)C(=N)N12	2%	25µM*	6%	u
C=CCn1c(=O)c2ccccc2n2c(SCc3c(C(=O)OCC)oc4ccccc34)nnc12	2%	-1%	-4%	-1%
C=CC[C@@H]1C=C[C@@H](O/N=C\c2ccc(C(=O)N3[C@H](c4ccc(C)cc4)[C@@H](C)CC[C@H]3C(=O)OC)cc2)[C@@H](CO)O1	1%[10.1 µM]	x	-3%	x
C[C@]12CCC[C@H](O1)c1c(cc3c(c1O)C(=O)c1c(O)cc(O)cc1C3=O)O2	x	8.9µM*	0%	5.6µM*
Cc1cccc(C)c1NC1=C(Cl)C(=O)OC1OC(=O)c1ccccc1 (centres undefined)	0%	-19%	3%	-1%
COc1cc(/C=C2/SC(=S)N(CC3CCCO3)C2=O)ccc1O (centres undefined)	3%	32µM*	4%	5%
O=C(O)c1cc(=O)c2cc(Cl)ccc2[nH]1	x	x	-2%	x
C[n+]1ccccc1/C=C1\Sc2ccccc2N1CCO	x	-12%	-4%	-15%
COc1ccc(NC(=O)c2ccc(NC(=O)C(C)C)cc2)c([N+](=O)[O-])c1	14µM*	10µM*	-4%	-9%
SMILES	Epigenetic reg	Vif-A3F inh	GRP78 ERSR act	Vif-A3G inh
CCOC(=O)c1c(S(=O)(=O)NC2CCN(C(=O)OCC)CC2)c(C)n(C)c1C	x	-5%	-4%	0%
C[n+]1ccc(/C=C/c2cc[n+](C)c3ccccc23)c2ccccc21	x	x	-9%	13µM*
CC(=O)Nc1ccc(NC(=O)C(Cc2ccccc2)NC(=O)C2CCC(C)CC2)cc1 (centres undefined)	7%	6%	-5%	-2%
CCc1ccc(/C=C2/SC(N3CCOCC3)=NC2=O)cc1	0%	-2%	-5%	-4%
CCOC(=O)C1CCN(Cc2ccc(O)c3ncccc23)CC1	5.6µM*	-4%	-1%	-13%
Cc1ccc(NC(=O)c2sc3nc(-c4cccs4)ccc3c2N)cc1F	u	u	-3%	-10%

Screening data as filed in PubChem.
